MITF primary = inhibitors of human MITF | O75030 | AlphaScreen MITF homodimerization, bead proximity signal | inhibition, % at 2.6 µM | 650,000 tested, 0.91% active; in the data active means inhibition above about 50%;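 further: 0% = vehicle wells with protein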
TEAD-YAP block = TEAD-YAP interaction inhibition. HEK-TIYL cells, TEAD-Gal4/YAP UAS-luciferase luminescence. 640,000 tested, 1.4% active. inhibition, % at 9.12 µM. AID 1259422; in the data active means inhibition above about 32%;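 further: 0% = median of test compound wells and 100% = reference inhibitor wells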
GPR151 ag = activators of human GPR151. Q8TDV0. PathHunter beta-arrestin GPR151 cells, luminescence. activation, % at 11.2 µM. 650,000 tested, 1% active. AID 1508602; in the data active means activation above about 4.9%;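 further: 0% = median of compound wells and 100% = cells with positive control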
FBW7 act = human FBW7 E3 ligase activation, primary screen | AlphaScreen FBW7–phospho-cyclin E peptide binding, activator screen | normalized activity (activation), % at 26.1 µM | 650,000 tested, 0.13% active | AID 1259310; in the data active means normalized activity above about 1.9%;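 further: purified mutant Fbw7 with reduced substrate affinity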
Target sequence (Q969H0 whole entry, looked up): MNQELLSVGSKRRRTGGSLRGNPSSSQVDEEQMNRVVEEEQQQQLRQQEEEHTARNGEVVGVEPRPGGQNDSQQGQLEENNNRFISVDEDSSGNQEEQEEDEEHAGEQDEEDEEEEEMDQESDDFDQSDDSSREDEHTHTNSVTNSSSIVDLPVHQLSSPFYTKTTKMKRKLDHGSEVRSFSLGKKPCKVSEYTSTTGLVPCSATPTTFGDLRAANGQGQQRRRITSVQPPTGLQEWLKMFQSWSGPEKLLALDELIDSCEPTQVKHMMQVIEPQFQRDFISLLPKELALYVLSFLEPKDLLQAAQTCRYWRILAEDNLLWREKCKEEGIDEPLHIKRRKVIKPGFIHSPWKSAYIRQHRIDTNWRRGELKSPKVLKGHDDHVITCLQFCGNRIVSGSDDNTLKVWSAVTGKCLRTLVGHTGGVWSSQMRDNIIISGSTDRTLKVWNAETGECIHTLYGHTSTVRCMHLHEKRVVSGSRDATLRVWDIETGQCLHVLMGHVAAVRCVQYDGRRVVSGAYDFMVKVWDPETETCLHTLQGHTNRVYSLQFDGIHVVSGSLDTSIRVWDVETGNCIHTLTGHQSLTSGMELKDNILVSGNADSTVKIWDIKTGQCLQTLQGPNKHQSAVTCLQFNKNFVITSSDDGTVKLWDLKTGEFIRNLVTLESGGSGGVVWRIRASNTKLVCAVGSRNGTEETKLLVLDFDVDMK
Numbers without * were called inactive. Shown are actives, neighbours in structure and some others; about 3.5% of the full set was active somewhere.

For C=CCNC(=O)CN(C)S(=O)(=O)c1ccc(Cl)cc1 the results were MITF primary -17.1, TEAD-YAP block -9.3, GPR151 ag -1.2 and FBW7 act 0.2.
For O=C(NC1CC1)c1ccc(-c2nc(NCc3cccc(C(F)(F)F)c3)c3ncn(-c4ccsc4)c3n2)cc1 the results were MITF primary 6.4, TEAD-YAP block 8.1, GPR151 ag 1.0 and FBW7 act 0.3.
For CCCc1cc(N2CCC(C(=O)NCc3cccc(OC)c3)CC2)n2ncnc2n1 the results were MITF primary 7.8, TEAD-YAP block 13.2, GPR151 ag 0.7 and FBW7 act 0.1.
Screening O=C1C=C(Nc2cccc(C(=O)O)c2)c2ccccc2C1=O returned MITF primary 3.0, TEAD-YAP block 2.4, GPR151 ag 1.1 and FBW7 act -0.2.
For CC(=O)Nc1cccc(C(F)(F)F)c1 the results were MITF primary -8.9, TEAD-YAP block -3.8, GPR151 ag 0.3 and FBW7 act -0.1.
For C/C(=C\c1ccccc1)c1nc2c(=O)n(C)c(=O)nc-2n(C)n1 the results were MITF primary -7.5, TEAD-YAP block 34.4*, GPR151 ag -4.3 and FBW7 act -0.2.
COCCNC(=O)/C(C#N)=C/c1cc(C)n(-c2ccccc2)c1C was read as MITF primary 1.4, TEAD-YAP block 64.8*, GPR151 ag -0.4 and FBW7 act 0.0.
`O=c1/c(=C\c2ccc3c(c2)OCO3)sc2nc3ccccc3n12` gave MITF primary 6.2, TEAD-YAP block 37.7*, GPR151 ag -0.4 and FBW7 act 0.1.
Screening COC(=O)CCS(=O)(=O)c1ccc(Cl)cc1 returned MITF primary -6.4, TEAD-YAP block 1.0, GPR151 ag -0.1 and FBW7 act 0.1.
For COc1ccc(C(=O)NCC(C)C)cc1OC the results were MITF primary 2.0, TEAD-YAP block 28.1, GPR151 ag -0.1 and FBW7 act -0.2.
`COc1ccccc1Nc1nc(-c2ccccn2)cs1` gave MITF primary 18.5, TEAD-YAP block -9.8, GPR151 ag -1.6 and FBW7 act -1.7.
`CCOC(=O)c1c(C)oc2c1cc(NS(=O)(=O)c1ccc(OC)cc1)c1ccccc12` gave MITF primary 9.6, TEAD-YAP block 51.2*, GPR151 ag -0.1 and FBW7 act 0.0.
For Cc1sc2nc(C3CCCN(C(=O)Cc4ccc(F)cc4)C3)[nH]c(=O)c2c1C (stereo not given) the results were MITF primary 4.1, TEAD-YAP block -5.6, GPR151 ag -0.4 and FBW7 act 0.1.
`COc1cc(C(=O)c2cc(Br)ccc2N)cc(OC)c1OC` gave MITF primary 12.9, TEAD-YAP block 51.0*, GPR151 ag -0.3 and FBW7 act 0.0.
Screening COc1ccc(NC(=O)c2ccc(S(=O)(=O)N3CCc4ccccc43)cc2)c2ccccc12 returned MITF primary -2.1, TEAD-YAP block 60.2*, GPR151 ag 1.6 and FBW7 act -0.1.
`O=C(N/N=C/c1cc(Cl)ccc1O)c1ccco1` gave MITF primary -52.4, TEAD-YAP block -48.5, GPR151 ag 0.1 and FBW7 act 0.0.
Screening O=C1c2ccc3c4c(ccc(c24)C(=O)N1CCCCO)C(=O)N(CCCCO)C3=O returned MITF primary 35.0, TEAD-YAP block 78.9*, GPR151 ag -1.1 and FBW7 act -0.6.
`CCC(=O)Nc1nc2c(s1)C(=O)CC(c1ccccc1)C2` (stereo not given) gave MITF primary -3.1, TEAD-YAP block 52.1*, GPR151 ag -0.3 and FBW7 act -0.1.
Screening CC(C)(C)NS(=O)(=O)c1ccc(Cc2ccc(S(=O)(=O)NC(C)(C)C)cc2)cc1 returned MITF primary -3.7, TEAD-YAP block 37.4*, GPR151 ag -1.1 and FBW7 act -0.1.
`Cc1ccc(C(=O)NC2CCCCCC2)cc1` gave MITF primary -7.5, TEAD-YAP block 49.2*, GPR151 ag -4.0 and FBW7 act 0.0.
Screening O=C(O)c1cccc(N/N=C/c2cc(Br)cs2)c1 returned MITF primary 13.8, TEAD-YAP block 37.8*, GPR151 ag -8.1 and FBW7 act -0.1.
CCCCNC(=O)C(=O)Nc1c(C)cc(C)cc1C was read as MITF primary 6.6, TEAD-YAP block -16.3, GPR151 ag 0.2 and FBW7 act 0.1.
Screening Cc1ccnc(NC(=O)COc2ccc(Br)cc2Cl)c1 returned MITF primary -5.8, TEAD-YAP block 92.9*, GPR151 ag -1.6 and FBW7 act -0.1.

Screens (PubChem BioAssay)
